Reference: PubChem BioAssay (NCATS)
Records with an inconclusive call do not appear. Activity calls are given as the source filed them. Unless noted, the call rests on the fitted dose curve; in most records, active means well fitted cell-killing curve with a large enough effect; inconclusive means small, poorly fitted or top-dose-only effect; inactive means flat fitted curve, though single readings scatter.

Columns and labels:
[1] = Cell Viability - LYMP2-025 (AID 976); further: series mostly up to about 92 µM
In short: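 Acute cytotoxicity is scored as a concentration-dependent fall in intracellular ATP, measured by luciferase luminescence, in human lymphoblastoid LYMP2-025 cells exposed to compound for 24 hours at 37 C. AC50 values come from standard Hill fits.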

[2] = Cell Viability - LYMP2-002 (AID 977); further: series mostly up to about 92 µM
In short: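 Human lymphoblastoid cells, 2500/well, complete medium; 5 h 37 C settle; compound 24 h 37 C; CellTiter-Glo, 30 min RT; luminescence. Decrease in ATP = cytotoxicity; AC50 via Hill equation.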

[3] = Cell Viability - LYMP2-006 (AID 978); further: series mostly up to about 92 µM; nearly all actives have a fitted effect of over 60% in size
In short: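 Potency values are Hill-fit AC50s for decreases in intracellular ATP (CellTiter-Glo luminescence). LYMP2-006 lymphoblastoid cells, 2500 per well, were exposed to compound in complete culture medium for 24 hr at 37 C.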

[4] = Cell Viability - LYMP2-007 (AID 979);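 further: cells exposed to compound for 24 h before reading; nearly all actives have a fitted effect of over 60% in size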
In short: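 Cells are seeded at 2500 per well and rested 5 hr. Compounds are then added over a concentration series for 24 hr at 37 C. CellTiter-Glo is added for 30 min at room temperature before luminescence reading.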

[5] = Cell Viability - LYMP2-008 (AID 980); further: nearly all actives have a fitted effect of over 60% in size
In short: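 Cells seeded at 2500/well and rested 5 hr at 37 C; compounds added over a concentration range and incubated 24 hr at 37 C; CellTiter-Glo added, 30 min at room temperature; luminescence read and AC50 fitted with Hill model.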

[6] = Cell Viability - LYMP2-010 (AID 981); further: nearly all actives have a fitted effect of over 55% in size
In short: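 Steps: seed 2500 LYMP2-010 cells per well; incubate 5 hr at 37 C; add compound; incubate 24 hr at 37 C; add CellTiter-Glo, wait 30 min at room temperature; read luminescence. Concentration-response fitted to Hill equation for AC50.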

[7] = Cell Viability - LYMP2-012 (AID 982);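 further: cellular ATP by luciferase luminescence where a drop means cytotoxicity; cells exposed to compound for one day before reading; nearly all actives have a fitted effect of over 55% in size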
[8] = Cell Viability - LYMP2-014 (AID 983); further: series mostly up to about 92 µM; nearly all actives have a fitted effect of over 50% in size
In short: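 Cells are plated at 2500/well and left 5 hr at 37 C. Compounds are added across a concentration range and incubated 24 hr at 37 C in complete medium. CellTiter-Glo is added, and luminescence is read after 30 min at room temperature.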

[9] = Cell Viability - LYMP2-016 (AID 984); further: nearly all actives have a fitted effect of over 55% in size
In short: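 Cytotoxicity was scored by luminescent ATP content (CellTiter-Glo) after 24 h compound exposure at 37 C of a human lymphoblastoid line at 2500 cells/well. Concentration-response data were fitted to the Hill equation for AC50.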

[10] = Cell Viability - LYMP2-018 (AID 985);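 further: compound exposure lasted 24 hr at 37 °C; nearly all actives have a fitted effect of over 50% in size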
In short: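 Seed 2500 lymphoblastoid cells per well, incubate 5 hr at 37 C, add compound and incubate 24 hr at 37 C, add CellTiter-Glo, wait 30 min at room temperature, then read luminescence.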

[11] = Cell Viability - LYMP2-020 (AID 986); further: series mostly up to about 92 µM; nearly all actives have a fitted effect of over 55% in size
In short: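 Seed 2500 cells per well and incubate 5 hr at 37 C. Add compounds at a concentration series and incubate 24 hr at 37 C. Add CellTiter-Glo, wait 30 min at RT, read luminescence, and fit a Hill curve for AC50.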

[12] = Cell Viability - LYMP2-022 (AID 987); further: nearly all actives have a fitted effect of over 55% in size
In short: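 Cells were seeded at 2500 per well, rested 5 hr at 37 C, and treated with titrated compounds for 24 hr at 37 C. Cellular ATP was then quantified by luciferase luminescence, and AC50 values were derived from Hill-modelled concentration-response curves.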

[13] = Cell Viability - LYMP2-026 (AID 989); further: nearly all actives have a fitted effect of over 50% in size
In short: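 Cells are seeded at 2500 per well and held 5 hr at 37 C. Compounds are added in concentration series for 24 hr, then CellTiter-Glo reagent is applied and luminescence read.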

[14] = Cell Viability - LYMP1-002 - Assay at 24 hr (AID 993)
In short: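 Acute toxicity is measured as concentration-dependent loss of cellular ATP in a human lymphoblastoid line (Coriell LYMP1-002) after 24 h treatment in complete medium. ATP is quantified by luciferase luminescence and AC50 derived by Hill modelling.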

[15] = Cell Viability - LYMP1-002 - Assay at 40 hr (AID 994); further: nearly all actives have a fitted effect of over 60% in size
In short: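 Cells are plated at 2500 per well and rested 5 hr at 37 C. Compounds are added and incubated 40 hr at 37 C. CellTiter-Glo reagent is added for 30 min at room temperature before luminescence is read.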

[16] = qHTS Assay for Identification of Small Molecule Inducers of Hypoxia Response (AID 2120; active means well fitted curve in the direction sought with a large enough effect in the signal ratio, with a control signal flat, not every such curve was filed as active; the % refers to the signal ratio)
In short: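 Cell-based qHTS for reporter induction: hypoxia response element controlled beta-lactamase in ME-180 cells. Compounds incubated 17 h at 37 degrees C; activity from blue/green (460/530 nm) ratio, inducers ranked by AC50.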

[17] = Cell Viability - LYMP2-024 (AID 988); further: nearly all actives have a fitted effect of over 60% in size
In short: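 qHTS cytotoxicity, human lymphoblastoid line, complete medium; 24 h cpd treatment, 37 C; CellTiter-Glo ATP luminescence readout; tetraoctylammonium bromide positive control; AC50 via Hill fit.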

Measured: Potency

CC(CCl)OC(C)CCl (stereo not drawn)
inactive: [1] | [2] | [3] | [4] | [5] | [6] | [7] | [8] | [9] | [10] | [11] | [12] | [13] | [14] | [15] | [16]

N#Cc1ccccc1
inactive: [1] | [2] | [3] | [4] | [5] | [6] | [7] | [9] | [10] | [11] | [12] | [17] | [13] | [14] | [15] | [16]

C=Cc1ccccn1
inactive: [1] | [2] | [3] | [4] | [5] | [6] | [7] | [8] | [9] | [11] | [12] | [17] | [13] | [14] | [15] | [16]

NCCCCCCN
inactive: [1] | [2] | [3] | [4] | [5] | [6] | [7] | [8] | [9] | [10] | [11] | [12] | [13] | [14] | [15] | [16]

Cc1ccc([N+](=O)[O-])c(N)c1
inactive: [1] | [2] | [3] | [4] | [5] | [6] | [7] | [8] | [9] | [10] | [11] | [17] | [14] | [16]

Cc1cccc2cccnc12
inactive: [1] | [2] | [3] | [4] | [5] | [6] | [7] | [8] | [10] | [11] | [12] | [17] | [13] | [14] | [16]

O=Cc1ccccc1Cl
inactive: [1] | [2] | [3] | [4] | [5] | [6] | [7] | [8] | [9] | [10] | [11] | [12] | [13] | [14] | [15] | [16]

CC(C)(C)OCC1CO1 (stereo not drawn)
inactive: [1] | [2] | [3] | [4] | [5] | [6] | [7] | [8] | [9] | [10] | [11] | [17] | [13] | [14] | [15] | [16]

O=C(O)c1cccc([N+](=O)[O-])c1
inactive: [1] | [2] | [3] | [4] | [5] | [6] | [7] | [8] | [10] | [11] | [12] | [17] | [14] | [15] | [16]

CC(=O)OCCC(C)C
inactive: [1] | [2] | [3] | [4] | [5] | [6] | [7] | [9] | [10] | [11] | [12] | [17] | [13] | [15] | [16]

O=[N+]([O-])c1ccc(NCCO)c(OCCO)c1
inactive: [1] | [2] | [3] | [4] | [5] | [6] | [7] | [8] | [9] | [10] | [11] | [12] | [13] | [14] | [16]

CCOCCO
inactive: [1] | [2] | [3] | [4] | [5] | [6] | [7] | [8] | [9] | [10] | [11] | [17] | [13] | [14] | [15] | [16]

CCC1CO1 (stereo not drawn)
inactive: [1] | [2] | [3] | [4] | [5] | [6] | [7] | [9] | [10] | [11] | [12] | [17] | [13] | [14] | [15] | [16]

Cc1cc(C2(c3cc(C)c(O)cc3C)OS(=O)(=O)c3ccccc32)c(C)cc1O
inactive: [1] | [2] | [3] | [4] | [5] | [6] | [7] | [9] | [10] | [11] | [12] | [17] | [14] | [15] | [16]

CCCCC(CC)CNCC(CC)CCCC (stereo not drawn)
inactive: [1] | [2] | [3] | [4] | [5] | [6] | [7] | [8] | [9] | [10] | [11] | [12] | [13] | [14] | [15] | [16]

CCCCCNCCCCC
inactive: [1] | [2] | [3] | [4] | [5] | [6] | [7] | [8] | [9] | [10] | [11] | [17] | [14] | [15] | [16]

O=C(O)CNC(=O)c1ccc([N+](=O)[O-])cc1
inactive: [1] | [2] | [3] | [4] | [5] | [6] | [7] | [8] | [10] | [11] | [17] | [13] | [15] | [16]

c1ccc(Oc2ccccc2)cc1
inactive: [1] | [2] | [3] | [4] | [5] | [6] | [7] | [9] | [10] | [11] | [12] | [17] | [13] | [14] | [15] | [16]
